A short description of test [1]: NCI Yeast Anticancer Drug Screen. Data for the rad50 strain (AID 155).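 Further: 0% = growth of vehicle-only cultures of the same strain.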 The following applies: S. cerevisiae rad50 strain growth inhibition, active compounds read high. In a few lines:
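Readout: growth inhibition relative to vehicle-treated cultures. Compound exposure was carried out in a genetically defined yeast strain deficient in DNA damage repair.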

Test [2] can be described thus: NCI Yeast Anticancer Drug Screen. Data for the mec2-1 strain (AID 157). The settings on record: S. cerevisiae mec2-1 strain, active compounds read high. In a few lines:
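Mutant yeast (mec2-1) grown with compound; growth inhibition relative to vehicle control reported.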

Test [3] is described as follows: NCI Yeast Anticancer Drug Screen. Data for the sgs1 mgt1 strain (AID 161).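 Further: 0% = growth of cultures given vehicle only.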 The following applies: S. cerevisiae sgs1 mgt1 strain, active compounds read high. The method, boiled down:
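Yeast cells carrying a defined DNA-repair defect were exposed to test compounds. Growth inhibition was measured relative to vehicle-treated controls.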

Test [4] is described as follows: NCI Yeast Anticancer Drug Screen. Data for the cln2 rad14 strain (AID 165).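 Further: 0% = growth equal to vehicle treated cultures.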 The settings on record: S. cerevisiae cln2 rad14 strain, active compounds read high. The method, boiled down:
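Readout is yeast growth inhibition versus vehicle-treated controls, using a strain with cln2 and rad14 alterations exposed to compound.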

Test [5] can be described thus: NCI Yeast Anticancer Drug Screen. Data for the bub3 strain (AID 167). The following applies: S. cerevisiae bub3 mutant strain, active compounds read high. The method, boiled down:
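Readout: yeast growth inhibition, expressed relative to vehicle-only wells. The test organism is a mutant strain from a panel with lesions in DNA repair or checkpoint genes.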

A short description of test [6]: NCI Yeast Anticancer Drug Screen. Data for the mlh1 rad18 strain (AID 175). The settings on record: S. cerevisiae mlh1 rad18 strain growth inhibition, active compounds read high. In a few lines: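 Genetically defined yeast (DNA repair-deficient) exposed to compounds; growth inhibition determined relative to vehicle.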
Where [7] appears, read: at 5.0 µM (retest, dose inferred, filed as 0.5).
The mark [8] stands for this setting: at 50.0 µM (retest, dose inferred, filed as 5.0).

SMILES strings stand for the structures. Compounds without any hit were thinned out: in the full panel of roughly 79,000, 15% have a hit. A number with no mark means an inactive call. Activity calls are given as the source filed them. No stated cut-off is given here; in the data, active means growth inhibition above about 70%; inactive means the rest.

On to `O=C(/C(O)=C(\O)C(=O)N(C1CCCCC1)C1CCCCC1)N(C1CCCCC1)C1CCCCC1`, for which the growth inhibition is 25% in test [1] (setting [7]); 93% (active) in test [1] (setting [8]); 96.9% (active) in test [1] (at 50.0 µM); -2% in test [2] (setting [7]); 89% (active) in test [2] (setting [8]); 98.2% (active) in test [2] (at 50.0 µM). In addition, the growth inhibition in test [3] (setting [7]) is 20%; in test [3] (setting [8]) it was 87% (active); in test [3] (at 50.0 µM), 96.8% (active); in test [4] (setting [7]) it was -4%; in test [4] (setting [8]) it was 66%; in test [4] (at 50.0 µM), 79.7% (active). Moreover, the growth inhibition in test [5] (setting [7]) is 4%; in test [5] (setting [8]), 95% (active); in test [5] (at 50.0 µM), 95.5% (active); in test [6] (setting [7]), 14%; in test [6] (setting [8]), 86% (active); in test [6] (at 50.0 µM) it was 97.8% (active).
Turning to `CN(C)c1cc[c]([Sn]([c]2ccc(N(C)C)cc2)([c]2ccc(N(C)C)cc2)[c]2ccc(N(C)C)cc2)cc1`, the growth inhibition is 0% in test [1] (setting [7]); 0% in test [1] (setting [8]); 72.5% (active) in test [1] (at 50.0 µM); 4% in test [2] (setting [7]); 4% in test [2] (setting [8]); 34.1% in test [2] (at 50.0 µM). In addition, the growth inhibition in test [3] (setting [7]) was -9%; in test [3] (setting [8]), -9%; in test [3] (at 50.0 µM) it was 37%; in test [4] (setting [7]), -12%; in test [4] (setting [8]), -12%; in test [4] (at 50.0 µM), 34.4%. The growth inhibition in test [5] (setting [7]) was -12%; in test [5] (setting [8]), -12%; in test [5] (at 50.0 µM), 49.4%; in test [6] (setting [7]), -18%; in test [6] (setting [8]) it was -18%; in test [6] (at 50.0 µM), 78.8% (active).
For the compound `C#CCOC(=O)Nc1nc2ccc(SC#N)cc2s1`, the growth inhibition in test [1] (setting [7]) was 9%; in test [1] (setting [8]), 90% (active); in test [1] (at 50.0 µM), 97.8% (active); in test [2] (setting [7]), -5%; in test [2] (setting [8]) it was 87% (active); in test [2] (at 50.0 µM) it was 96.8% (active). For the same compound, the growth inhibition in test [3] (setting [7]) is 3%; in test [3] (setting [8]) it was 98% (active); in test [3] (at 50.0 µM), 97.7% (active); in test [4] (setting [7]), 0%; in test [4] (setting [8]) it was 92% (active); in test [4] (at 50.0 µM), 96.4% (active). In addition, the growth inhibition in test [5] (setting [7]) is 14%; in test [5] (setting [8]), 90% (active); in test [5] (at 50.0 µM) it was 97.6% (active); in test [6] (setting [7]), 4%; in test [6] (setting [8]), 96% (active); in test [6] (at 50.0 µM), 97.2% (active).
Take `Oc1c(Cl)cc(Cl)c(Cc2c(Cl)cc(Cl)c(O)c2Cl)c1Cl`: the growth inhibition in test [1] (setting [7]) was 98% (active); in test [1] (setting [8]), 97% (active); in test [1] (at 50.0 µM), 65.8%; in test [2] (setting [7]) it was 98% (active); in test [2] (setting [8]), 98% (active); in test [2] (at 50.0 µM), 3.5%. Also, the growth inhibition in test [3] (setting [7]) is 98% (active); in test [3] (setting [8]), 99% (active); in test [3] (at 50.0 µM), -10.2%; in test [4] (setting [7]) it was 98% (active); in test [4] (setting [8]) it was 97% (active); in test [4] (at 50.0 µM), 19.5%. For the same compound, the growth inhibition in test [5] (setting [7]) is 97% (active); in test [5] (setting [8]) it was 97% (active); in test [5] (at 50.0 µM), -3.05%; in test [6] (setting [7]) it was 99% (active); in test [6] (setting [8]), 96% (active); in test [6] (at 50.0 µM), 46.6%.
On to `O=C(c1ccc(Br)cc1)C1N=NCC1c1ccccc1` (configuration not stated), for which the growth inhibition is 1% in test [1] (setting [7]); 36% in test [1] (setting [8]); -4.75% in test [1] (at 50.0 µM); 9% in test [2] (setting [7]); 52% in test [2] (setting [8]); 64.7% in test [2] (at 50.0 µM). The growth inhibition in test [3] (setting [7]) was 4%; in test [3] (setting [8]) it was -14%; in test [3] (at 50.0 µM), 64.7%; in test [4] (setting [7]) it was 6%; in test [4] (setting [8]), 65%; in test [4] (at 50.0 µM), 12.8%. The growth inhibition was 0% in test [5] (setting [7]); 59% in test [5] (setting [8]); 86.3% (active) in test [5] (at 50.0 µM); -4% in test [6] (setting [7]); 64% in test [6] (setting [8]); 80.2% (active) in test [6] (at 50.0 µM).
In the case of `O=[N+]([O-])CC(O)c1ccccc1Cl` (configuration not stated), the growth inhibition was 90% (active) in test [1] (setting [7]); 98% (active) in test [1] (setting [8]); 99.3% (active) in test [1] (at 50.0 µM); 5% in test [2] (setting [7]); 99% (active) in test [2] (setting [8]); 99.7% (active) in test [2] (at 50.0 µM). Moreover, the growth inhibition in test [3] (setting [7]) was -15%; in test [3] (setting [8]) it was 99% (active); in test [3] (at 50.0 µM), 99.5% (active); in test [4] (setting [7]), -4%; in test [4] (setting [8]), 98% (active); in test [4] (at 50.0 µM) it was 98.7% (active). Besides, the growth inhibition in test [5] (setting [7]) is 16%; in test [5] (setting [8]), 98% (active); in test [5] (at 50.0 µM), 99.4% (active); in test [6] (setting [7]), 30%; in test [6] (setting [8]), 99% (active); in test [6] (at 50.0 µM), 99.2% (active).
For `Cc1ccc(S(=O)(=O)CC2(Br)Cc3ccccc3C2=O)cc1` (configuration not stated), the growth inhibition was 79% (active) in test [1] (setting [7]); 99% (active) in test [1] (setting [8]); 97.3% (active) in test [1] (at 50.0 µM); 76% (active) in test [2] (setting [7]); 99% (active) in test [2] (setting [8]); 98.8% (active) in test [2] (at 50.0 µM). The growth inhibition in test [3] (setting [7]) was 86% (active); in test [3] (setting [8]) it was 99% (active); in test [3] (at 50.0 µM), 99.1% (active); in test [4] (setting [7]), 24%; in test [4] (setting [8]), 99% (active); in test [4] (at 50.0 µM), 98.2% (active). Besides, the growth inhibition in test [5] (setting [7]) is 85% (active); in test [5] (setting [8]), 99% (active); in test [5] (at 50.0 µM) it was 99% (active); in test [6] (setting [7]) it was 75% (active); in test [6] (setting [8]), 98% (active); in test [6] (at 50.0 µM), 98.5% (active).
As to `O=C(O)CCC/C(=N\Nc1ccccc1)C(=O)O`, the growth inhibition in test [1] (setting [7]) was 5%; in test [1] (setting [8]) it was 97% (active); in test [1] (at 50.0 µM), 98.5% (active); in test [2] (setting [7]), 2%; in test [2] (setting [8]), 99% (active); in test [2] (at 50.0 µM) it was 99.2% (active). In addition, the growth inhibition in test [3] (setting [7]) was 6%; in test [3] (setting [8]) it was 97% (active); in test [3] (at 50.0 µM) it was 98.7% (active); in test [4] (setting [7]), 0%; in test [4] (setting [8]), 99% (active); in test [4] (at 50.0 µM) it was 97.4% (active). In addition, the growth inhibition was 1% in test [5] (setting [7]); 98% (active) in test [5] (setting [8]); 99% (active) in test [5] (at 50.0 µM); 7% in test [6] (setting [7]); 98% (active) in test [6] (setting [8]); 98.3% (active) in test [6] (at 50.0 µM).
Regarding `CCOC(=O)c1c(Cl)nnc(-c2ccccc2)c1-c1ccccc1`, the growth inhibition in test [1] (setting [7]) was 0%; in test [1] (setting [8]), 98% (active); in test [1] (at 50.0 µM), 98.2% (active); in test [2] (setting [7]) it was 1%; in test [2] (setting [8]) it was 99% (active); in test [2] (at 50.0 µM), 96.2% (active). Further, the growth inhibition in test [3] (setting [7]) was -2%; in test [3] (setting [8]), 98% (active); in test [3] (at 50.0 µM), 96.3% (active); in test [4] (setting [7]), 1%; in test [4] (setting [8]) it was 97% (active); in test [4] (at 50.0 µM), 92.3% (active). Besides, the growth inhibition in test [5] (setting [7]) was 13%; in test [5] (setting [8]), 98% (active); in test [5] (at 50.0 µM), 97.5% (active); in test [6] (setting [7]) it was -1%; in test [6] (setting [8]), 98% (active); in test [6] (at 50.0 µM), 98% (active).

The values are drawn from PubChem BioAssay (NCI).
